Of roughly 7,900 targets only a part is listed; those with a hit were picked by preference. About 0.6% of all pairs of compound and target were hits. A number with no mark means an inactive call.
Compound: FC(F)(F)c1ccc(/C=C/c2nc(COc3ccc(CCCCn4ccnn4)cc3)co2)cc1 [mubritinib]
Test: log2 fold change, soluble protein after heating vs DMSO (PISA); higher = thermal stabilisation; K562 cells, 10 uM, 30 min; active = over 0.2 and 3.5 SD of the protein, either way, in both replicates (recomputed)
Procedure, shortened: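 K562 cells at 2×10^6 cells/mL were treated with 10 μM compound for 30 min. Aliquots were heated for 3 min across 48°C-58°C, pooled, and extracted in PBS with 0.5% NP-40 at 4°C; soluble protein was the supernatant after 21,000xg for 90 min. Soluble protein was quantified by TMTpro 16plex LC-MS/MS with channel sums equalised, and reported as log2 fold change in thermal stability against DMSO controls, with values from duplicates.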

Sequence of UniProt P48729 (P48729 whole entry, looked up): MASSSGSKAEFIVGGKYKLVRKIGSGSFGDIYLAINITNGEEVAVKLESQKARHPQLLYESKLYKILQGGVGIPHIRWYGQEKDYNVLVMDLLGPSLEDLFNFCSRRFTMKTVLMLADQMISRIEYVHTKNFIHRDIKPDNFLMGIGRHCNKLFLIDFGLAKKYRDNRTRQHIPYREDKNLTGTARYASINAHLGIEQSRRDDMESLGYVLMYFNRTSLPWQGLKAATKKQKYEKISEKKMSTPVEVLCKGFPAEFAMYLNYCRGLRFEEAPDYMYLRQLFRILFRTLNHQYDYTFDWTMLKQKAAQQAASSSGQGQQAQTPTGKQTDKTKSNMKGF
Sequence of UniProt Q9UK58 (Q9UK58 whole entry, looked up): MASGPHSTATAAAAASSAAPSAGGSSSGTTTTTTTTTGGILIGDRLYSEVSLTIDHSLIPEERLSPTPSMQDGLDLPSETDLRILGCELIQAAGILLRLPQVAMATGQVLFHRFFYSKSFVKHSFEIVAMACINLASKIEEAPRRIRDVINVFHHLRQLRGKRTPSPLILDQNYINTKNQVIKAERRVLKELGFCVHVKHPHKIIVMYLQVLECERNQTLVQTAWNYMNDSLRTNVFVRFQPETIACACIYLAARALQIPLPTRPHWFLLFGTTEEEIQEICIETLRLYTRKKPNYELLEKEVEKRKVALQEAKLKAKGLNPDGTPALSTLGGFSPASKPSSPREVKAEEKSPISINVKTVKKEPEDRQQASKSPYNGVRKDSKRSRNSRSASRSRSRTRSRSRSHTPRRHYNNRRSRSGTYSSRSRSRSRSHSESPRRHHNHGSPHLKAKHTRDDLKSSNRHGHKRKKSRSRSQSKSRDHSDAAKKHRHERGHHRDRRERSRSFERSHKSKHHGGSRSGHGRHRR
Sequence of UniProt P30305 (P30305 whole entry, looked up): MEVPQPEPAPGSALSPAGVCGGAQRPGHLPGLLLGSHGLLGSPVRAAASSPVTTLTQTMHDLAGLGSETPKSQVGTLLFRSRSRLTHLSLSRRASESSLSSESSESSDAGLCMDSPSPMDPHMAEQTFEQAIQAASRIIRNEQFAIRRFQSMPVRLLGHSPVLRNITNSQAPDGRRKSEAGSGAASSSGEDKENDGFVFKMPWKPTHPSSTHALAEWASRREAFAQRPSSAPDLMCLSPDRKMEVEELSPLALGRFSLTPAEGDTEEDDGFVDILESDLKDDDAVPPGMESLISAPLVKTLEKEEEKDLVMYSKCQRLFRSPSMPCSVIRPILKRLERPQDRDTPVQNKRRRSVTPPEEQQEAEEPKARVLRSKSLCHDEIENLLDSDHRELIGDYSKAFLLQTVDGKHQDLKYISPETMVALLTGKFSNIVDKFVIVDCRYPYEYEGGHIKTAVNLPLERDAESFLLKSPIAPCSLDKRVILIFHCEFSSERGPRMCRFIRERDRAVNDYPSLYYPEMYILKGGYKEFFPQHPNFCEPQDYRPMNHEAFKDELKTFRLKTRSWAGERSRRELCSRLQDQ
Sequence of UniProt Q92828 (Q92828 whole entry, looked up): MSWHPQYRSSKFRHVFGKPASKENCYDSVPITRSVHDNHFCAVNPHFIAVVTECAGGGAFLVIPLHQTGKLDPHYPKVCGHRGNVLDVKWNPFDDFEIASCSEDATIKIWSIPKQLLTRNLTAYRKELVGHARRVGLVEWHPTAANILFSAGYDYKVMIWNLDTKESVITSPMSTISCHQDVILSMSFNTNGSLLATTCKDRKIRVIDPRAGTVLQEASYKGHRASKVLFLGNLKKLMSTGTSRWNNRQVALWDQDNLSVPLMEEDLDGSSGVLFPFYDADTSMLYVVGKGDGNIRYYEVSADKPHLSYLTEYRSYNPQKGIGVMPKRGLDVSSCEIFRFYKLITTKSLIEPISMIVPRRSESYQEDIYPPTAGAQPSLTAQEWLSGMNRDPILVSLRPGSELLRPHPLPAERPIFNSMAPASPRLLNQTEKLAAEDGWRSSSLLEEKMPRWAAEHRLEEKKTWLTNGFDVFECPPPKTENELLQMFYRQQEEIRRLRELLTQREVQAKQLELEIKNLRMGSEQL
Sequence of UniProt O75122 (O75122 whole entry, looked up): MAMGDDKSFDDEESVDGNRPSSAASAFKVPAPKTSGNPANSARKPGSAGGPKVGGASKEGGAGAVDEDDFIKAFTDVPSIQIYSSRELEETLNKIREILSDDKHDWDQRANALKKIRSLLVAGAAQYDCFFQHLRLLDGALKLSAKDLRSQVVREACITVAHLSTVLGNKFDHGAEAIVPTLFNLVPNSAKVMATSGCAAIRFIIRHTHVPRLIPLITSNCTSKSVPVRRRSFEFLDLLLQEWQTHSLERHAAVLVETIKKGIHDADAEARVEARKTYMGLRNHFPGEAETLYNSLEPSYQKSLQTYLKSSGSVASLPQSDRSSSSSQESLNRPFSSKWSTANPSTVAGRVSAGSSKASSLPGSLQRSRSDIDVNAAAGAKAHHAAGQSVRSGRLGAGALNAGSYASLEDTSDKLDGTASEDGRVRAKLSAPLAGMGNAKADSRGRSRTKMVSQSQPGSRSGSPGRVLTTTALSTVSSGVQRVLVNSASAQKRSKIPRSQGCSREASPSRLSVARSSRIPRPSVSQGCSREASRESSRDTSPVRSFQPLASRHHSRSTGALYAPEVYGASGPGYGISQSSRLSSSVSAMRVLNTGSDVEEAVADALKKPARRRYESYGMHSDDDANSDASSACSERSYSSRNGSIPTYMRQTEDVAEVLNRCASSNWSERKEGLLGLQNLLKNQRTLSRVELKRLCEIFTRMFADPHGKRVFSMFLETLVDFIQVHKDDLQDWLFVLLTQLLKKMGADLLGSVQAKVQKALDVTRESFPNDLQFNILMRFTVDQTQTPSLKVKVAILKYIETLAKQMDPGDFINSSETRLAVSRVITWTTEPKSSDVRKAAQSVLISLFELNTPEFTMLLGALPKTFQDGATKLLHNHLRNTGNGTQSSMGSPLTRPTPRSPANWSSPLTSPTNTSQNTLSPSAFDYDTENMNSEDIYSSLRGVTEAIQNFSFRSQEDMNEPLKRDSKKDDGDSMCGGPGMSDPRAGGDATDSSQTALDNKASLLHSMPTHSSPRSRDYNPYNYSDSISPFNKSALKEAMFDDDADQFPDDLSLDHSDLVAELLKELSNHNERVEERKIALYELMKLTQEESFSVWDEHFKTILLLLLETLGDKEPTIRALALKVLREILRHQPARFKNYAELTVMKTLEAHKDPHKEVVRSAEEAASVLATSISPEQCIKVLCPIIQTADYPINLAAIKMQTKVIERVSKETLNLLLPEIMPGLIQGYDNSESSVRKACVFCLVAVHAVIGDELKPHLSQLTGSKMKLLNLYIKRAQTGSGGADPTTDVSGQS
Sequence of UniProt Q5T655 (Q5T655 whole entry, looked up): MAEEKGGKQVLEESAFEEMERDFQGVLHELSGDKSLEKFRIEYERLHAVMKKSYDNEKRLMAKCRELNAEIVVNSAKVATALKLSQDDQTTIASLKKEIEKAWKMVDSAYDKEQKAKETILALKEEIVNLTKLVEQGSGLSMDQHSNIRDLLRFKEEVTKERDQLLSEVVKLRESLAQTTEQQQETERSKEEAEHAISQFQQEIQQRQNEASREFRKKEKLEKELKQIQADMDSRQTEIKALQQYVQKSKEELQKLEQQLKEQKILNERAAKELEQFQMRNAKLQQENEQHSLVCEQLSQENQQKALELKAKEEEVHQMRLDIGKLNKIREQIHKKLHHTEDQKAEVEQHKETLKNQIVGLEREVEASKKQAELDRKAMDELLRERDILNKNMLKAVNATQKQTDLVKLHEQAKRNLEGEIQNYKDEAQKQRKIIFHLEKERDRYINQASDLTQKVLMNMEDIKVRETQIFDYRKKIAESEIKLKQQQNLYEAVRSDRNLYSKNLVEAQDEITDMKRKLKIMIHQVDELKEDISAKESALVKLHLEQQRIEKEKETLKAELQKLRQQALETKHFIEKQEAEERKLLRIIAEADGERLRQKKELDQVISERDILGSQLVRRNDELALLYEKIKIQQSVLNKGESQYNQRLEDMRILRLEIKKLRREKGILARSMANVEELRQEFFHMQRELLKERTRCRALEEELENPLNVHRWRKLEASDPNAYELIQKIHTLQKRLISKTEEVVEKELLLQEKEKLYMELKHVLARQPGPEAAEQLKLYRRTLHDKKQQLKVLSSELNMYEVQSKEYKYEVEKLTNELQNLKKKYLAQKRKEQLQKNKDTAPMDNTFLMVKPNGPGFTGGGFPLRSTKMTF
Sequence of UniProt Q13286 (Q13286 whole entry, looked up): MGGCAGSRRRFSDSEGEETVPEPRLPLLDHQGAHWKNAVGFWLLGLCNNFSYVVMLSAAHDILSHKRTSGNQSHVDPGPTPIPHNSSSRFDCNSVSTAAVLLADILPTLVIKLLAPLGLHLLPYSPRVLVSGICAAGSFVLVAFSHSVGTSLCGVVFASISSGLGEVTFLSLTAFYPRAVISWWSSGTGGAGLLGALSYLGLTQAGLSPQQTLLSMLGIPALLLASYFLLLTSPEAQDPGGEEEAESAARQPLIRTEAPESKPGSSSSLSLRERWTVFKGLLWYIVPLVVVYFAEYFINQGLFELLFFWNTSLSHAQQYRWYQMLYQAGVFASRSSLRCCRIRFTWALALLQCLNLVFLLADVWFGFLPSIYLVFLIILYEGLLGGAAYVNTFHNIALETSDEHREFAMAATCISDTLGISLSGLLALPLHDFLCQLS
Sequence of UniProt A8MTT3 (A8MTT3 whole entry, looked up): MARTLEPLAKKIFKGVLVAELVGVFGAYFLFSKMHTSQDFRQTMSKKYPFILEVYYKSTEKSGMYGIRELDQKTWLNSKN
Sequence of UniProt P34810 (P34810 whole entry, looked up): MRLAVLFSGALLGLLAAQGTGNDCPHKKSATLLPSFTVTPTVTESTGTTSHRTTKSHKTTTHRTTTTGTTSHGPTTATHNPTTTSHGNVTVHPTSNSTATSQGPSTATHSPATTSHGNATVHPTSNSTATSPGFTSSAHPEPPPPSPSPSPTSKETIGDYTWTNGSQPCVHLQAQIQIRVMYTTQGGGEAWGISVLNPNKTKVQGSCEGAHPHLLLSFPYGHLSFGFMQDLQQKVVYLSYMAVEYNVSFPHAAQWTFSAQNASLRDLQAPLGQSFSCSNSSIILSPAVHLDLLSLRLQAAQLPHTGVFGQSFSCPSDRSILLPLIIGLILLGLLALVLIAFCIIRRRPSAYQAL

Row | Target | log2 fold change
1 | CCNDBP1 (UniProt O95273) | -0.045
2 | CORO2A (UniProt Q92828) | 0.048
3 | CLN3 (UniProt Q13286) | 0.09
4 | CD68 (UniProt P34810) | -0.003
5 | CLASP2 (UniProt O75122) | 0.027
6 | CCDC82 (UniProt Q8N4S0) | 0.087
7 | CNN1 (UniProt P51911) | 0.009
8 | CEBPZOS (UniProt A8MTT3) | 0.121
9 | CNRIP1 (UniProt Q96F85) | -0.148
10 | CREB3L2 (UniProt Q70SY1) | 0.13
11 | CEMIP2 (UniProt Q9UHN6) | -0.024
12 | CLN8 (UniProt Q9UBY8) | -0.08
13 | CCND3 (UniProt P30281) | 0.024
14 | CKS2 (UniProt P33552) | 0.325
15 | CNOT4 isoform 9 (UniProt O95628) | 0.055
16 | CLPTM1L (UniProt G5E9Z2) | 0.047
17 | CFAP58 (UniProt Q5T655) | 0.127
18 | CDK2AP2 (UniProt O75956) | 0.028
19 | CLINT1 (UniProt Q14677) | -0.007
20 | CCNL1 (UniProt Q9UK58) | 0.122
21 | CRTC3 (UniProt Q6UUV7) | -0.168
22 | CSNK1A1 isoform 3 (UniProt P48729) | 0.055
23 | CDC25B isoform 4 (UniProt P30305) | 0.074
24 | CCNT2 (UniProt O60583) | -0.209

Source: the supplement of paper PMC10849652
